Source: PubChem
Many of the other results were omitted from the sample, so hits are more common in it than they were.
CHX counter – Cycloheximide Counterscreen for Small Molecule Inhibitors of Shiga Toxin; 12% of 300,000 active; max response, %; cell reporter, cycloheximide protein synthesis inhibition counterscreen; in the data active = max response mostly above about 13%, no sharp cut-off; inactive = mostly below about 14%; also: read at 38.3 µM for the half of the compounds with a filed dose; 0% is about no effect
VACV Venus inh – qHTS for Stage-Specific Inhibitors of Vaccinia Orthopoxvirus: Venus Reporter Primary qHTS | Vaccinia virus Venus reporter expression, fluorescence | Potency, µM (doses to about 36.5 µM), for the others: top-dose activity change, negative = inhibition, actives largely listed as inhibitors | 0.46% of 330,000 active | AID 720580, 2013; calls by dose curve; tested in A549 cells; also: potency is read from the fitted curve at half-maximal effect; % is scaled to controls: 0 for no effect and ±100 for the full control effect; nearly all actives have a fitted effect of over 30% in size
Shiga inhibitor – A qHTS for Small Molecule Inhibitors of Shiga Toxin; Vero cells, Shiga toxin protein synthesis inhibition reporter; inhibition, % at 38.7 µM; 9.2% of 290,000 active; in the data active = inhibition mostly above about 28%, no sharp cut-off; inactive = mostly below about 43%; also: 0% is about no effect
Marburg entry inh – qHTS for inhibitors of binding or entry into cells for Marburg Virus | Potency, µM (titrated, usually from 37.8 µM), for inactives: at the top dose activity change, negative = inhibition, usual class: inhibitors | Marburg virus pseudotyped entry inhibition, cell reporter | 1.8% of 300,000 active; calls by dose curve; tested in HEK293 cells; also: potency is read from the fitted curve at half-maximal effect; % is scaled to controls: 0 for no effect and ±100 for the full control effect
LASV entry inh – qHTS for Inhibitors of binding or entry into cells for Lassa Virus. Lassa virus pseudotype entry inhibition, cell reporter. Potency, µM (highest dose often 37.9 µM), for inactives: top-dose activity change, negative = inhibition, usual class: inhibitors. 1.2% of 300,000 active. AID 540256, 2011; calls by dose curve; tested in HEK293 cells; also: potency is read from the fitted curve at half-maximal effect; % is scaled to controls: 0 for no effect and ±100 for the full control effect; nearly all actives have a fitted effect of over 50% in size
Vaccinia mCherry – qHTS for Stage-Specific Inhibitors of Vaccinia Orthopoxvirus: mCherry Reporter Primary qHTS. Vaccinia virus mCherry reporter infection, fluorescence. Potency, µM (doses to about 36.5 µM), for inactives: at the highest dose activity change, negative = inhibition, actives largely listed as inhibitors. 0.63% of 310,000 active. AID 720579, 2013; calls by dose curve; tested in A549 cells; also: potency is read from the fitted curve at half-maximal effect; % is scaled to controls: 0 for no effect and ±100 for the full control effect; nearly all actives have a fitted effect of over 35% in size
Numbers without * were called inactive; i = inactive; u = inconclusive; x = not tested or not shown; + = active, no number; [ ] = dose if it differs, or a comment.

SMILES	CHX counter	VACV Venus inh	Shiga inhibitor	Marburg entry inh	LASV entry inh	Vaccinia mCherry
Cc1ccc(CSc2nc3ncccc3[nH]2)cc1	19.6*	-16.1%	63.7*	u	u	x
CC(CNC(=O)c1csc2c1CCCCC2)c1ccccc1 (stereo not drawn)	x	-8.3%	x	u	x	-8.6%
C/C=C1\COC(C(=O)NCCOCCO)(C(F)(F)F)C=C1C=C1CCCCC1 (stereo not drawn)	18.2	x	34.2	x	x	x
COc1ccc2occ(C(=O)c3cccs3)c2c1	39.8*	x	96.4*	17.5%	20.1%	x
O=C(NCc1ccco1)c1ccc(CS(=O)(=O)Cc2ccc(Cl)cc2)o1	-4.1	x	-1.4	22.7%	-14.0%	x
CN(C)C(=O)Nc1cnc2ccccc2c1	-2.0	-8.6%	9.0	2.6%	-12.2%	i
Cc1ccc2nc(N3C(=O)C(O)=C(C(=O)c4ccco4)C3c3ccc(C)o3)sc2c1 (stereo not drawn)	31.4*	-2.0%	80.3*	-28.6%[46.1 µM]	2.6%	u
Cc1ccc(NS(=O)(=O)c2ccc3nc(-c4ccccc4)[nH]c3c2)cc1Cl	x	u	x	15.7%[46.1 µM]	u	u
CCCCNC(=S)NNC(=O)c1csc(C(C)C)c1	16.5	x	29.9*	u	-0.6%	x
CC1=C/C(=N\NC(=O)c2ccccc2)CC1	43.0*	-9.4%	+	11.4%	u	i
S=C(N/N=C/c1cccs1)NC1CC2CCC1C2 (stereo not drawn)	24.0*	-4.9%	46.5*	u	-10.2%	-14.8%
O=C(Nc1cccc(O)c1)c1ccc([N+](=O)[O-])cc1Cl	31.7*	x	60.9*	x	x	x
CC(=O)Nc1cccc(/C(C)=N/NC(=O)c2ccc(NS(=O)(=O)c3cccs3)cc2)c1	-1.7	-20.1%	13.8	15.5%[46.1 µM]	18.1%	i
CC1(C(=O)N/N=C/c2ccccc2)CC1(Br)Br (stereo not drawn)	17.6	-10.2%	16.4	3.1%	4.6%	-5.7%
Cc1cc(S(=O)(=O)Nc2ccc(-c3ccc(N4CCCCCC4)nn3)cc2)c(C)cc1Cl	x	-19.1%	x	x	u	-14.9%
CCOC(=O)NN=Cc1ccccc1-c1cc(OC)ccc1OC	x	x	x	-4.0%[14.2 µM]	x	x
Cc1nn(-c2ccccc2)c(C)c1CCC(=O)O	42.3*	x	89.9*	u	u	x
Brc1cccc[n+]1C/C=C/C[n+]1ccccc1Br	x	-2.9%	x	x	x	42.8%
O=C(NNC(=O)C12CC3CC(CC(C3)C1)C2)c1ccccc1O	x	u	x	6.1%	1.2%	10µM*
Cc1ccc(OCc2ccccc2C)c([N+](=O)[O-])n1	40.7*	-4.3%	33.5	-1.1%[46.1 µM]	u	i
CC(C)c1ccc(CN(C(=O)c2cc3ccccc3oc2=O)C2CCS(=O)(=O)C2)cc1 (stereo not drawn)	14.7	-13.7%	-0.9	-0.2%[46.1 µM]	11.7%[46.1 µM]	-10.6%
Cc1ccc(C(=O)N2CCN(c3cccc(Cl)c3)CC2)cc1C	17.5	u	-1.8	u	-22.4%	u
O=C(CN1C(=O)COc2ccc(Cl)cc21)Nc1cccc(C(=O)O)c1	x	1.0%	x	u	0.1%[46.1 µM]	-7.7%
C[C@H]1CC[C@@H]2[C@@H](C)[C@H]3C(CC4C5CC=C6CC(O[C@@H]7O[C@H](CO)C(O[C@@H]8O[C@@H](C)[C@H](O)[C@@H](O)[C@H]8O)[C@H](O)[C@H]7O[C@@H]7O[C@@H](C)[C@H](O)[C@@H](O)[C@H]7O)CC[C@]6(C)C5CC[C@@]43C)N2C1 (stereo partly drawn)	-13.1	x	-9.1	x	x	x
COc1ccc(CC(=O)N2N=C(c3ccncc3)CC2(O)C(F)(F)F)cc1 (stereo not drawn)	0.4	x	-9.8	x	x	x
SMILES	CHX counter	VACV Venus inh	Shiga inhibitor	Marburg entry inh	LASV entry inh	Vaccinia mCherry
COc1ccc(-c2cc(C(F)(F)F)nc(SCCC(=O)Nc3ccc(O)cc3)n2)cc1	x	-7.5%	x	-2.5%[46.1 µM]	-9.5%[46.1 µM]	-2.6%
CCCc1ccc(OCc2ccc(C(=O)N3CCN(c4ccccn4)CC3)o2)c(OC)c1	35.8*	-17.6%	27.8	23.1µM*	32.5%[14.3 µM]	-18.6%
COC(=O)/C=C/COc1ccccc1[N+](=O)[O-]	43.0*	x	106.8*	-13.2%	-16.0%	x
O=C(CCc1nnc(Cc2cccc(C(F)(F)F)c2)o1)NCC(F)(F)F	1.4	-9.8%	16.5	4.5%[46.1 µM]	26.8%	i
COc1ccc(C(=O)C[n+]2cc(Br)cc3ccccc32)cc1	x	-21.3%	x	x	x	4.3%
O=C(NCc1nnc2n1CCN(C(=O)c1cccc(Cl)c1)CC2)C1CC1	x	2.4%	x	x	x	0.9%
CCN(CC)S(=O)(=O)c1cccc(C(=O)N[C@H](C(=O)OCC(N)=O)C(C)C)c1	-1.8	-3.5%	-13.2	-4.7%	2.5%	-10.3%
CCCc1cc(N2CCN(c3ccccc3F)CC2)n2cnnc2n1	x	u	x	-0.1%[46.1 µM]	-1.4%[46.1 µM]	u
O=C(Nc1ccccc1N1CCOCC1)c1ccc([N+](=O)[O-])o1	-0.8	u	-16.7	u	u	11.2µM*
CSc1ccccc1C(=O)N1CCN(c2cccc(Cl)c2)CC1	-6.8	u	-9.7	u	5.62µM*	u
COCCn1c(SCC(=O)Nc2ccc(Br)cc2)nc2c([nH]c3ccccc32)c1=O	x	-1.0%	x	x	-25.6%[46.1 µM]	-4.8%
C=CCN1CCN(C(=O)c2cc3c(s2)CCCC3)CC1	15.1*	-9.7%	58.5	u	28.2%[46.1 µM]	i
FC(F)(F)c1cnc(-c2cnc(-c3cccnc3)nc2)c(Cl)c1	48.1*	-6.3%	115.6*	-9.0%[46.1 µM]	18.8%	-4.9%
Cc1ccc(-c2csc3ncn(CC(=O)O)c(=O)c23)cc1C	-2.3	x	-5.0	x	x	x
CC(=O)Nc1ccc(SCC(=O)c2cc(C)n(CC(F)(F)F)c2C)cc1	34.7*	-18.6%	71.1*	u	-5.7%	x
CCOC(=O)N1CCN(CC(=O)Nc2ccc(Oc3ccccc3)cc2)CC1	-3.7	-11.0%	-14.6	-27.0%	0.562µM*	i
C=CCC1(CC=C)CCCN1C(=O)c1cc(COc2ccc(F)c(F)c2)on1	2.6	-2.8%[7.34 µM]	12.3	x	x	-11.0%[7.34 µM]
CCOC(=O)CCNC(=O)Nc1ccc2nc(C)n(Cc3ccc(Cl)cc3)c(=O)c2c1	-1.0	-12.9%	29.9	0.3%	-7.3%	-22.1%
COc1ccccc1OCCCn1cc(C#N)c2ccccc21	26.7*	-15.9%	33.9*	u	11.0%	x
COc1ccccc1Oc1nc2c(c(=O)n(C)c(=O)n2C)n1Cc1cccc(Br)c1	x	-7.4%	x	-22.4%[46.1 µM]	u	-16.7%
CCOC(=O)C(=O)N(CC)C1CCS(=O)(=O)C1 (stereo not drawn)	8.9*	-0.9%	10.2	-18.4%[14.2 µM]	-1.8%	i
O=C(COc1cc(Cl)ccc1Cl)N1CCNC1=O	x	-1.8%	x	5.5%[46.1 µM]	10.4%	-14.5%
COc1ccc(C(=O)NC(=S)Nc2ccc3[nH]c(=O)[nH]c3c2)c(OC)c1	21.2*	x	34.8	x	x	x
CN(C)c1ccc(/C=C2\C=Cc3ccccc32)c(F)c1	x	-18.8%	x	x	x	-24.2%
O=C(COc1ccccc1)N/N=C/c1sc(=O)n(Cc2cccc(C(=O)O)c2)c1Cl	-1.8	-14.0%	-5.6	13.0%[46.1 µM]	-7.7%	-5.3%
